# Over roughly 68,000 sequences, “fluorescence intensity (a.u.)” has its median near 9,100; the highest 2% begin near 16,000. The full list was thinned out, with the highest values kept by preference.
# Biological target: OsWRKY34 (Oryza sativa, UniProt Q0JBA9 1-250)
# Assay: protein-binding microarray (RPBM); PBS, 2% BSA, 51.3 ng/ul salmon testes DNA, 50 uM zinc acetate, 200 nM TF, 25 C, 1 h; high values mean tight binding
# Conditions: protein: recombinant; tags: N-terminal polyhistidine and DsRed monomer fusion (pET32a); label: CyDye5-dUTP incorporated in the synthesized complementary strand; 3' TTTTT single-stranded linker to array surface; dsDNA, one strand shown
# Method in brief: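 Binding signal is defined as the fluorescence intensity of each feature in arbitrary units, read on an Axon 4000B scanner. Transcription factors with N-terminal polyhistidine and DsRed fusions came from E. coli BL21-CodonPlus and were purified on Ni–NTA. They were incubated at 200 nM for 1 h at 25 °C on a custom Agilent array that had been made double-stranded with Cy5-dUTP, with 50 µM zinc acetate present, and the array was washed.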
# Chain of OsWRKY34 (Q0JBA9 entry or part of it): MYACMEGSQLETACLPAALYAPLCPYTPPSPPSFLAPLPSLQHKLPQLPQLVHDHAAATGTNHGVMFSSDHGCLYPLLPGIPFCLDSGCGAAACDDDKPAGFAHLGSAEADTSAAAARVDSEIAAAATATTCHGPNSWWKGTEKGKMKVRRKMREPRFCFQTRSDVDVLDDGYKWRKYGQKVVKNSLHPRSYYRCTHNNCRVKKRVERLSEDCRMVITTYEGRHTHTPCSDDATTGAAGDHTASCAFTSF
row,Sequence,binding signal
1,GGGATGGGTAGGGGTGGGTTGTGCTGTATTATACTACACCCGGAGTCACCTAGTGCAG,19200 fluorescence intensity (a.u.)
2,TACTGCAACTCTGCAAGCACATTGATCAATCGATCAATCCCGGAGTCACCTAGTGCAG,8450 fluorescence intensity (a.u.)
3,GTTGTGGGTTTTCGTATTTAATGTTTGACTGTCTATTTTACGGAGTCACCTAGTGCAG,17300 fluorescence intensity (a.u.)
4,GACATTACGGGCCCACAAGTACGCGTCCCCACCAGCCATACGGAGTCACCTAGTGCAG,8490 fluorescence intensity (a.u.)
5,GAGTAGTAAGTTATATCCCTCAACCATTTCACTTCACACACGGAGTCACCTAGTGCAG,9600 fluorescence intensity (a.u.)
6,GATCGTTTCTATTCCTAATTCGTTTTCTTTATACTCCCTCCGGAGTCACCTAGTGCAG,11100 fluorescence intensity (a.u.)
7,ATGAGTATATATAAGCTTAGTCTCTTTTCTTTTCTTTCTTCGGAGTCACCTAGTGCAG,8940 fluorescence intensity (a.u.)
8,ATCTGGTAACTCAAGTGCTCTCTTCCTGACTGCTGCAGCACGGAGTCACCTAGTGCAG,9470 fluorescence intensity (a.u.)
9,GCCGTTGACTTTTTATTACATGTTTGACCGTTCGTCTTATCGGAGTCACCTAGTGCAG,62900 fluorescence intensity (a.u.)
10,CATATGCACTAACAAAACCGAGTAGGAGGGTGGGTATTTGCGGAGTCACCTAGTGCAG,8580 fluorescence intensity (a.u.)
11,TGGTTTTATAGGCGTGGGGTGTGGAGCTTCGAGGGGAAGGCGGAGTCACCTAGTGCAG,13900 fluorescence intensity (a.u.)
12,GGGTATTGTAGTAACTTCCTGTGCACCATCGGGGTTAAGACGGAGTCACCTAGTGCAG,10500 fluorescence intensity (a.u.)
13,AAGATTCTTCTCTTCGTCGACGACCCGGCCTCTCGCTCTCCGGAGTCACCTAGTGCAG,9630 fluorescence intensity (a.u.)
14,TACGAGCTTCTCCTCCTCCGCTGGTCATCATCCTACCTGTCGGAGTCACCTAGTGCAG,8440 fluorescence intensity (a.u.)
15,TTTCTTCATTTCATGATTGTATATTCTGGTGTTTTTGTGGCGGAGTCACCTAGTGCAG,9250 fluorescence intensity (a.u.)
16,CTCCGTCCCATAATATAAGGGATTTTGACTTTTTACTTGCCGGAGTCACCTAGTGCAG,11200 fluorescence intensity (a.u.)
17,CACTCTGCAGCTCTGCTCGTTTTGCACACGGGTGACTCGTCGGAGTCACCTAGTGCAG,9700 fluorescence intensity (a.u.)
18,AGTAATTTATGTTTGACTATTTTTTTAAAAATTTTTTATGCGGAGTCACCTAGTGCAG,10800 fluorescence intensity (a.u.)
19,TTCACCACCACCGCCACGGCCTCTGCCTCTCGCTCTCTCTCGGAGTCACCTAGTGCAG,10200 fluorescence intensity (a.u.)
20,GGTTGACCGTAGTCAACTCGCCACGTTGACTAGAACCGAGCGGAGTCACCTAGTGCAG,17900 fluorescence intensity (a.u.)
21,TTGATTTTTTTAGCACATGTTTGACCGTTCGTCTTATTAACGGAGTCACCTAGTGCAG,13200 fluorescence intensity (a.u.)

row,Sequence,binding signal
1,ATTATTTTTGGTTGTTCTATTTATTTTCTTAAAATAATTCCGGAGTCACCTAGTGCAG,11300 fluorescence intensity (a.u.)
2,TTTGCAACATTTGATTACTCGTCTTATTTAATTTTTTTTTCGGAGTCACCTAGTGCAG,8230 fluorescence intensity (a.u.)
3,TGTTTGGTGCTGTCGGTACATGGGTGGTGGTTTTTTCTTTCGGAGTCACCTAGTGCAG,17500 fluorescence intensity (a.u.)
4,ATTTTGATTAGTGCGTTTGATTAGTGGTGTTTATTATGTCCGGAGTCACCTAGTGCAG,9410 fluorescence intensity (a.u.)
5,TAATACTTTATGCGTGACTTATCTTTTTAAATTTTTTTCACGGAGTCACCTAGTGCAG,8970 fluorescence intensity (a.u.)
6,TCCACCCATCGTTCTCATGACCTGCCAACCCCATCCCAGCCGGAGTCACCTAGTGCAG,10000 fluorescence intensity (a.u.)
7,GGAGGTGGAGGCGGCGGAGGAGGTGGTGGTGGAGGTGGAGCGGAGTCACCTAGTGCAG,17900 fluorescence intensity (a.u.)
8,AACGCTATTTATTTTTTAAACATGTTTGATCGTTCGTCTTCGGAGTCACCTAGTGCAG,10200 fluorescence intensity (a.u.)
9,CGTTGACTTTTTAAAATATATTTGACCGTTCGTCTTATTCCGGAGTCACCTAGTGCAG,24100 fluorescence intensity (a.u.)
10,GCCTGCTATTGTACCTGCTTTAATATAGCCAACCTACTATCGGAGTCACCTAGTGCAG,8330 fluorescence intensity (a.u.)
11,ATCCGTTTTATATTATAAATCATTTGACTTTTTCTATTAGCGGAGTCACCTAGTGCAG,8510 fluorescence intensity (a.u.)
12,GGCTAGGTTGTGCGCGCCCTTCTCGATGTAGCAATAGCAACGGAGTCACCTAGTGCAG,8520 fluorescence intensity (a.u.)
13,TGTCTAGCTGCTCCGACCAGTCAACCGTTGAACGTTGACTCGGAGTCACCTAGTGCAG,14700 fluorescence intensity (a.u.)
14,GCTACTATCAAGTCATAAGCTTACTACCAAGTTATAGCACCGGAGTCACCTAGTGCAG,8320 fluorescence intensity (a.u.)
15,ATCCGTCCGTTTCGTTCCGTACGAACCGCCGGCGTTCAAACGGAGTCACCTAGTGCAG,8580 fluorescence intensity (a.u.)
16,GCGAGAGGGGACTGGGGAGGGGAGGGGCGGCGCTCGCTGGCGGAGTCACCTAGTGCAG,12500 fluorescence intensity (a.u.)
17,GACGCCGTTGATTTTTTCTCACATGTTTGACCATTCGTCTCGGAGTCACCTAGTGCAG,18000 fluorescence intensity (a.u.)
18,CGTTTCAAAATATTTAACACCGTTGACTTTTTAGTACGTGCGGAGTCACCTAGTGCAG,31100 fluorescence intensity (a.u.)
19,CGACGAGCGAGAGGTAGGTGAGAGAGAGACGGGCGGCGAACGGAGTCACCTAGTGCAG,65100 fluorescence intensity (a.u.)
20,CCCAGTTTTATTTCTGCAGTTCATTTTATGAGAGCATTCTCGGAGTCACCTAGTGCAG,8120 fluorescence intensity (a.u.)
21,ACCCAATCTCAATTTGCCCTGTTGCCAACCCTAGTGATGACGGAGTCACCTAGTGCAG,8520 fluorescence intensity (a.u.)

row,Sequence,binding signal
1,CGCAGAACACGTTTCCCAAATCTTGTACTACTACGTACTACGGAGTCACCTAGTGCAG,9170 fluorescence intensity (a.u.)
2,TATCTTTTTCTTTTTGGAGGTTTCGTTTTCTCTTGGTCAACGGAGTCACCTAGTGCAG,10400 fluorescence intensity (a.u.)
3,ACATCTTATTTCCCTGGGTGGGGAGATTCTAGTTAAAATTCGGAGTCACCTAGTGCAG,19000 fluorescence intensity (a.u.)
4,GGCTTTGTATTTTGGTGTTGAGTCCCTTCCATACAAGAACCGGAGTCACCTAGTGCAG,8040 fluorescence intensity (a.u.)
5,CATTTTTGTTTTTTACTGGGAGATTTTTTTTCCTTTTTCTCGGAGTCACCTAGTGCAG,11200 fluorescence intensity (a.u.)
6,CTCCTTTTGCGCTGCTTCTCCTCGCCGCCACCGTGTAGCGCGGAGTCACCTAGTGCAG,8230 fluorescence intensity (a.u.)
7,TCGTGGGAAGGGCAAAGAAAAGACGGGGTGGTGGGCATCGCGGAGTCACCTAGTGCAG,8420 fluorescence intensity (a.u.)
8,CGCTCATCTATTTCTTTGTAGTACAACGCAGGCGCTCACACGGAGTCACCTAGTGCAG,8090 fluorescence intensity (a.u.)
9,GAGGACTGGGGAGGGCGGGGAGAGGGGAGGGCGTCGCGTGCGGAGTCACCTAGTGCAG,24500 fluorescence intensity (a.u.)
10,ATATATATATATATATATATATGTGTGTGTGTGTGTGTCCCGGAGTCACCTAGTGCAG,14500 fluorescence intensity (a.u.)
11,GGAGGCCTAGGTGGTGGTGGTGGTCTTGGTGGAGGAGGGGCGGAGTCACCTAGTGCAG,28600 fluorescence intensity (a.u.)
12,AGTCAACAGGGAGGGTAAAATAAGAAAGCAACAGCAAGAGCGGAGTCACCTAGTGCAG,9730 fluorescence intensity (a.u.)
13,AACCACCACAAGCCGTTAACCCCGTTGTTTACCTCCTCCTCGGAGTCACCTAGTGCAG,8190 fluorescence intensity (a.u.)
14,ACTACATCCGCGCACCTGCTTTGCTCGTCGACGATTATAACGGAGTCACCTAGTGCAG,12900 fluorescence intensity (a.u.)
15,TAGATGACGTCGTTGACTTTTTCTCACATGTTTGACCATTCGGAGTCACCTAGTGCAG,28800 fluorescence intensity (a.u.)
16,TTTAATATATAACACCGTTGACTTTTTATCAAACGTTTGACGGAGTCACCTAGTGCAG,23400 fluorescence intensity (a.u.)
17,ACACTCTATTAAGAGGATCCGTTTCATTTTTTGTTCCATCCGGAGTCACCTAGTGCAG,8760 fluorescence intensity (a.u.)
18,TATTGTCTGGGGTTTGCTTATTGGCTTTTCAGGCCATGTCCGGAGTCACCTAGTGCAG,9320 fluorescence intensity (a.u.)
19,TTTGTCAATTGATGTATACATATGTGCTTTGTGTTCCTACCGGAGTCACCTAGTGCAG,11100 fluorescence intensity (a.u.)
20,ATAATCTCCACATGCATCGTCGCTGTATTTTTTGGTTTCACGGAGTCACCTAGTGCAG,8510 fluorescence intensity (a.u.)
21,GCGCTCGCCGCTGCCGCAAGCTCGCCTCCGACCCCGGCCACGGAGTCACCTAGTGCAG,9530 fluorescence intensity (a.u.)

row,Sequence,binding signal
1,AAGATCTCCCAGGCCTCGTGTTTTACGTCAACTGGTTGTACGGAGTCACCTAGTGCAG,8270 fluorescence intensity (a.u.)
2,GCGGGATGGGGAGGCGGCGCCGCGAGGAGGAGGGGATGGGCGGAGTCACCTAGTGCAG,11900 fluorescence intensity (a.u.)
3,CCAGTGAATTACATTTTTGCCCGATCCCGTCGCGAACTCCCGGAGTCACCTAGTGCAG,8750 fluorescence intensity (a.u.)
4,CGTCGATCTCTATCTCTCTCTCTCGCTTGTTCTTCTTCACCGGAGTCACCTAGTGCAG,15200 fluorescence intensity (a.u.)
5,TTTCTCACATGTTTGACCATTCGTCTTATTCAAAAATTTTCGGAGTCACCTAGTGCAG,12800 fluorescence intensity (a.u.)
6,TGGAAAGAGGAGGGCGGGGAGAGGACTGGGGAGGGCGGGGCGGAGTCACCTAGTGCAG,17700 fluorescence intensity (a.u.)
7,GCTTTTTTTTTTTCTTTCTTTCTTTTTCCCCTTCGGCTTCCGGAGTCACCTAGTGCAG,12500 fluorescence intensity (a.u.)
8,TTCACGTTCAATGTTTGACCGTTCGTCTTATTTGAAAATTCGGAGTCACCTAGTGCAG,8550 fluorescence intensity (a.u.)
9,CCTTCCCATGCTGCTGTGATGTGTCATACGCCGCCGCCACCGGAGTCACCTAGTGCAG,9920 fluorescence intensity (a.u.)
10,TTTAGACTTCTTCCAACTGGAATGCGTTTGACCCTAACCACGGAGTCACCTAGTGCAG,8180 fluorescence intensity (a.u.)
11,TGCGTTGACTTTATCTTCAAATTAATTATGTGCTAATAGGCGGAGTCACCTAGTGCAG,22300 fluorescence intensity (a.u.)
12,GTGCTACCTCCATCCCAATATACTTGTCGTTTTAAGTTTTCGGAGTCACCTAGTGCAG,11800 fluorescence intensity (a.u.)
13,ATCTTTCTTATGCTGGCCATGATCTATGTTGCTGTTTTTGCGGAGTCACCTAGTGCAG,17700 fluorescence intensity (a.u.)
14,ATTCCTCCGCCACAACACCACGCTGACCACAGTCCACCGTCGGAGTCACCTAGTGCAG,8360 fluorescence intensity (a.u.)
15,AATTCTATGCCTCGATACATTTTTGGTGTTTATTATGGTTCGGAGTCACCTAGTGCAG,8460 fluorescence intensity (a.u.)
16,GTGGCGCGAGGGGAGGGAAGGGTAGGGCGGCGCGGCGGCGCGGAGTCACCTAGTGCAG,9730 fluorescence intensity (a.u.)
17,TTAAAAAAAAGTCAACGATGATAAATATTTAGAGAGTGAGCGGAGTCACCTAGTGCAG,13100 fluorescence intensity (a.u.)
18,AAGAGGGCGCGGGTGGCGGGGATGGGCGAGGGGAAGGCGGCGGAGTCACCTAGTGCAG,17700 fluorescence intensity (a.u.)
19,GCTGCTCGGATTTGATTGATTGATTGATTGGCGGGTGGTCCGGAGTCACCTAGTGCAG,8590 fluorescence intensity (a.u.)
20,GCACCAAGGCCAATACTTGTCCGGATCACCAAGGACACCTCGGAGTCACCTAGTGCAG,8020 fluorescence intensity (a.u.)
21,TCGCCATCGATCGATCGTCTCAACCTCAACCACATTATTGCGGAGTCACCTAGTGCAG,8550 fluorescence intensity (a.u.)
